The values that follow come from PubChem BioAssay (NCATS).

Holding throughout (test): qHTS profiling for inhibitors of Plasmodium falciparum proliferation (AID 504749); also: nearly all actives have a fitted effect of over 60% in size
Common to all, as to conditions: P. falciparum in erythrocytes, SYBR Green DNA, 72 h; series mostly up to 28.7 µM
A general note: In qHTS, concentration-response curves come from the screen itself.

One test relates to CP335. The gist of the method:
(§1)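 Infected RBCs, 0.3% parasitemia/2.5% Hct final; cpd 72 h, 37 C, 5% CO2; lysis buffer with saponin/triton/SYBR Green I, o/n RT dark; FI 485/535; norm. to artemisinin (0.29 uM) and DMSO.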

The next test has as its system DFO2036. A digest of the protocol:
as §1

A further test concerns DIV14. A digest of the protocol: as §1
For another test, the system named is DIV17. The gist of the method: as §1
The subject of a further test is DIV30. A digest of the protocol: as §1
The test system of another test is Dd2. A digest of the protocol: as §1
In another test the test system is ECU. A digest of the protocol:
as §1

A further test relates to FAB9. The gist of the method:
as §1

The subject of a further test is GB4. The gist of the method: as §1
A further test concerns HB3. The gist of the method:
as §1

Results filed as inconclusive are left out. Activity calls are given as the source filed them. Calls follow the shape of the dose curve; as a rule, active = well fitted inhibition curve with a large enough effect; inconclusive = small, poorly fitted or top-dose-only effect; inactive = flat fitted curve, though single readings scatter.
Potency is read from the fitted curve at half-maximal effect.

Take `CCCCCCCC/C=C\CCCCCCCCN`: the Potency entry with CP335, in the test on DFO2036, in the test with DIV14, in the test with DIV17, with DIV30 and with Dd2 was “inactive” in each case. The Potency result with ECU, in the test on FAB9, in the test on GB4 and in the test with HB3 was “inactive” each time.
Take `CCOC(=O)C(C#N)=C(c1ccccc1)c1ccccc1`: the Potency entry with CP335, in the test with DFO2036, in the test on DIV14, with DIV17, in the test with DIV30 and in the test on Dd2 was “inactive” in each case. Besides, the Potency result with ECU, in the test with FAB9, with GB4 and in the test on HB3 was “inactive” in each case.
`O=c1[nH]c(=O)n([C@H]2C[C@H](O)[C@@H](CO)O2)cc1F`: the Potency result in the test with CP335, with DFO2036, in the test with DIV14, with DIV17, in the test with DIV30 and in the test on Dd2 was “inactive” each time. The Potency entry in the test on ECU, in the test with FAB9, with GB4 and with HB3 was “inactive” each time.
Consider `CCCN(CCC)S(=O)(=O)c1ccc(C(=O)O)cc1`, for which the Potency result in the test with CP335, with DFO2036, in the test on DIV14, in the test on DIV17, in the test with DIV30 and in the test with Dd2 was “inactive” in each case. Besides, the Potency result in the test with ECU, in the test on FAB9, in the test on GB4 and in the test with HB3 was “inactive” in each case.
In the case of `CCOc1cc(OCC)c(C(=O)CCC(=O)O)cc1OCC`, the Potency entry in the test with CP335, with DFO2036, in the test with DIV14, with DIV17, in the test with DIV30 and in the test with Dd2 was “inactive” throughout. Moreover, the Potency entry in the test with ECU, in the test with FAB9, in the test on GB4 and in the test with HB3 was “inactive” throughout.
Regarding `CCOc1ccccc1C(N)=O`, the Potency entry with CP335, in the test with DFO2036, with DIV14, in the test on DIV17, with DIV30 and in the test with Dd2 was “inactive” each time. Further, the Potency result with ECU, in the test with FAB9, in the test on GB4 and in the test on HB3 was “inactive” throughout.
For `Nc1nc(N)c(-c2ccccc2)s1`, the Potency result with CP335, in the test with DFO2036, with DIV14, in the test with DIV17, in the test on DIV30 and with Dd2 was “inactive” throughout. Further, the Potency result with ECU, in the test with FAB9, in the test with GB4 and with HB3 was “inactive” each time.
On to `O=S(=O)(O)c1ccc(O)cc1`, for which the Potency result in the test with CP335, with DFO2036, in the test with DIV14, with DIV17, in the test on DIV30 and with Dd2 was “inactive” each time. Moreover, the Potency result in the test with ECU, with FAB9, with GB4 and in the test with HB3 was “inactive” each time.
As for `N=C(N)N1CCc2ccccc2C1`, the Potency result in the test with CP335, with DFO2036, in the test on DIV14, in the test on DIV17, with DIV30 and with Dd2 was “inactive” in each case. In addition, the Potency entry in the test with ECU, with FAB9, in the test on GB4 and in the test on HB3 was “inactive” throughout.
Take `C/C=C/C=N/NC(=O)c1ccncc1`: the Potency entry in the test with CP335, in the test with DFO2036, with DIV14, in the test on DIV17, in the test with DIV30 and in the test on Dd2 was “inactive” throughout. In addition, the Potency entry in the test with ECU, in the test with FAB9, in the test on GB4 and with HB3 was “inactive” each time.
For `NS(=O)(=O)c1cc(C(=O)O)cc(N2CCCC2)c1Oc1ccccc1`, the Potency result in the test on CP335, with DFO2036, with DIV14, with DIV17, in the test on DIV30 and with Dd2 was “inactive” in each case. The Potency entry with ECU, in the test on FAB9, with GB4 and in the test on HB3 was “inactive” in each case.
For the molecule `O=C(O)C1(C(=O)O)CCC1.[NH2-].[NH2-].[Pt+2]`, the Potency entry with CP335, with DFO2036, in the test with DIV14, with DIV17, in the test on DIV30 and with ECU was “inactive” each time. The Potency entry in the test with FAB9 and with GB4 was “inactive” in each case. The Potency with HB3 is 10 µM (active).
Take `CCCCc1cc2ccccc2c(OCCN(C)C)n1`: the Potency result in the test on CP335, in the test on DFO2036, with DIV14, with DIV17, with DIV30 and in the test with ECU was “inactive” in each case. The Potency entry in the test on FAB9 and with HB3 was “inactive” throughout.
On to `COP(=O)(OC)OC(c1ccc(Cl)cc1)P(=O)(OC)OC` (stereo unspecified), for which the Potency result in the test with CP335, with DFO2036, with DIV14, in the test on DIV17, in the test with DIV30 and with Dd2 was “inactive” each time. Also, the Potency result in the test with ECU, in the test with FAB9, with GB4 and in the test on HB3 was “inactive” throughout.
Regarding `CCCCCCCCCCCCCC[N+](C)(C)Cc1ccccc1`, the Potency is 4.78 µM (active) with CP335; 7.94 µM (active) with DFO2036; 4.78 µM (active) in the test with DIV14; 4.78 µM (active) in the test on DIV17; 6.75 µM (active) with DIV30; 10 µM (active) in the test with Dd2. Further, the Potency is 7.08 µM (active) in the test with ECU, 5.62 µM (active) with FAB9, 4.26 µM (active) in the test on GB4 and 8.91 µM (active) in the test on HB3.
On to `O=C1C(O)=C(O)C(=O)C(O)=C1O`, for which the Potency entry in the test on CP335, with DFO2036, with DIV14, in the test on DIV17, in the test on DIV30 and in the test on ECU was “inactive” in each case. Moreover, the Potency entry with FAB9, in the test on GB4 and in the test on HB3 was “inactive” each time. For the same molecule, the Potency with Dd2 is 10 µM (active).
For the molecule `CC(C)(C)NC[C@H](O)COc1nsnc1N1CCOCC1`, the Potency in the test with CP335 is 8.49 µM (active); in the test on DFO2036, 6.31 µM (active); in the test on DIV14, 3.38 µM (active); in the test with DIV17, 3.38 µM (active); in the test on Dd2 it was 5.62 µM (active); in the test on ECU it was 7.94 µM (active). Moreover, the Potency was 7.57 µM (active) in the test with GB4 and 3.55 µM (active) in the test on HB3.
Consider `Nc1ccc(C(=O)NCC(=O)O)cc1`, for which the Potency entry in the test on CP335, in the test on DFO2036, in the test with DIV14, in the test on DIV17, with DIV30 and with Dd2 was “inactive” throughout. For the same molecule, the Potency entry in the test with ECU, in the test with FAB9, in the test with GB4 and with HB3 was “inactive” throughout.
Take `CCCCCCCCCCCCCC(=O)OC(C)C`: the Potency entry with CP335, in the test with DFO2036, with DIV14, with DIV17, with Dd2 and in the test with ECU was “inactive” in each case. For the same molecule, the Potency result in the test with FAB9, with GB4 and in the test with HB3 was “inactive” in each case.
As to `O=C(Nc1cccc(C2=NCCN2)c1)Nc1cccc(C2=NCCN2)c1`, the Potency is 12 µM (active) with CP335; 1.78 µM (active) with DFO2036; 3.01 µM (active) in the test on DIV14; 4.26 µM (active) in the test on DIV17; 13.5 µM (active) in the test on DIV30; 0.891 µM (active) in the test on Dd2. In addition, the Potency is 3.16 µM (active) in the test on ECU, 3.79 µM (active) with GB4 and 10 µM (active) with HB3.
With `COc1ccc(CCN(C)CCCN2CCc3cc(OC)c(OC)cc3CC2=O)cc1OC`, the Potency result in the test on CP335, with DFO2036, with DIV14, with DIV17, with DIV30 and in the test with ECU was “inactive” in each case. The Potency result with FAB9, in the test on GB4 and in the test with HB3 was “inactive” throughout.
On to `CCc1oc2ccccc2c1C(=O)c1cc(I)c(O)c(I)c1`, for which the Potency result in the test on CP335, with DFO2036, with DIV14, in the test on DIV17, in the test on DIV30 and in the test with Dd2 was “inactive” throughout. The Potency result in the test on ECU, in the test with FAB9, in the test with GB4 and in the test on HB3 was “inactive” each time.
For `CCC(CC)(CC(=O)Nc1cccc(/C=C/c2nc(C3CCC3)cs2)c1)C(=O)O`, the Potency entry in the test on CP335, in the test on DFO2036, in the test on DIV14, in the test with DIV30, in the test on Dd2 and in the test on ECU was “inactive” in each case. In addition, the Potency result in the test on FAB9, with GB4 and with HB3 was “inactive” throughout.
